Compound activity deposited in PubChem BioAssay by National Center for Advancing Translational Sciences (NCATS).
HCV inhibitor: inhibitors of hepatitis C virus infection; Huh7.5.1 HCVcc-Cre infection, luciferase reporter, 44 h; actives 3.4% (n = 340,000); Potency, µM (titrated, usually from 41.8 µM), for the others: at the highest dose activity change, negative = inhibition, actives largely listed as inhibitors; further: potency means the concentration at half of the fitted maximal effect; on the % scale 0 is the no-effect control and ±100 the full control effect
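Seed cells (1,000/well) for 4 h; treat with compound and infect with HCVcc-Cre, moi about 0.5. Incubate 44 h, then detect luciferase activity.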
Sm TGR inh: blocks Schistosoma mansoni thioredoxin glutathione reductase | Q962Y6 | purified TGR, DTNB reduction, TNB absorbance 405 nm | Potency, µM (highest dose often 114 µM), inactives show top-dose activity change, negative = inhibition, most hits filed as inhibitors | actives 3% (n = 360,000) | AID 485364; further: potency means the concentration at half of the fitted maximal effect; on the % scale 0 is the no-effect control and ±100 the full control effect; nearly all actives have a fitted effect of over 60% in size
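First, TGR (20 nM dispensed) and NADPH were mixed with compound. Second, a 15 min room-temperature incubation followed. Third, further NADPH and then DTNB were added to start the reaction. Finally, TNB absorbance was monitored kinetically.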
Pf growth 96h: P. falciparum growth inhibition at 96 hours; AID 504834; Potency, µM (top dose mostly 28.7 µM), inactives show at the highest dose activity change, negative = inhibition, most hits filed as inhibitors; actives 6.9% (n = 320,000); P. falciparum luciferase reporter growth, 96 h; further: potency means the concentration at half of the fitted maximal effect; on the % scale 0 is the no-effect control and ±100 the full control effect
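Infected RBCs, 2% Hct / 0.05% parasitemia final; luciferase-reporter P. falciparum; cpd 96 h, 37 C, 5% CO2; luciferase detection reagent; luminescence.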
SARS PLP yeast: inhibitors of SARS-CoV papain-like protease in yeast. S. cerevisiae expressing SARS-CoV PLpro, growth rescue. Potency, µM (top dose mostly 32.9 µM), inactives show at the top dose activity, positive = growth rescue, usual class: activators. actives 0.19% (n = 330,000). AID 485353; calls by dose curve; further: potency means the concentration at half of the fitted maximal effect; 0% is about no effect; nearly all actives have a fitted effect of over 55% in size
HCMV inh: blocks human cytomegalovirus replication; HFF cells, HCMV-luciferase reporter, 72 h; active compounds read low; activity change, negative = inhibition, % at 57.5 µM; AID 1259415; actives 4.5% (n = 410,000); in the data active means activity change below about -60%; inconclusive means no clear call, values can overlap the other calls; inactive means above about -39%; further: on the % scale 0 is the no-effect control and ±100 the full control effect
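Cell-based, HFFs, 1000 cells/well, 16 h 37C; cpds in DMSO + HCMV-luc, MOI 1 PFU/cell; 72 h 37C; OneGlo luminescence after 5 min RT; norm. to buffer vs Salinomycin 10uM.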
Pf growth 48h: inhibits P. falciparum growth in the first generation, 48 h | actives 5.9% (n = 310,000) | AID 504832 | P. falciparum luciferase growth in erythrocytes, 48 h | Potency, µM (series often up to 28.7 µM), inactives show at the top dose activity change, negative = inhibition, most hits filed as inhibitors; further: potency means the concentration at half of the fitted maximal effect; on the % scale 0 is the no-effect control and ±100 the full control effect
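Luciferase-expressing P. falciparum in infected erythrocytes (2% hematocrit, 0.1% parasitemia final) in RPMI 1640/0.5% Albumax were exposed to compound for 48 hours at 37 C, 5% CO2; growth read as luminescence.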
Active calls of the source: *; i = inactive; ? = inconclusive; · = no result shown; [ ] = another dose, or the depositor's remark. An excerpt weighted towards active compounds, which were near 15% of everything screened. Unless noted, the call rests on the fitted dose curve; in most records, active means well fitted curve in the direction sought with a large enough effect; inconclusive means small, poorly fitted or top-dose-only effect, or another doubt; inactive means no such curve, though single readings can be large; an effect the other way counts as inactive or inconclusive.

SMILES	HCV inhibitor	Sm TGR inh	Pf growth 96h	SARS PLP yeast	HCMV inh	Pf growth 48h
COc1ccc(OC)c(/C=N/NC(=O)c2cc3c(OC)cccc3[nH]2)c1	?	9.8%	-1.5%	-2.4%	-16.9	-5.4%
O=C(NCc1ccccc1F)C(=O)NCC1CCCN1S(=O)(=O)c1cccs1 (configuration not stated)	-9.7%	-20.3%	?	5.4%	-38.0	?
Cc1cc(C)[n+](-c2ccc(Oc3ccccc3)c(S(=O)(=O)[O-])c2)[nH]1	6.8%	41.7%	25.0%	-0.8%	40.7	17.3%
CCCC1c2ccc(C)n2CCN1C(=O)Nc1ccc(F)cc1 (configuration not stated)	-1.1%	20µM*	13.8%	-6.8%	8.3	?
Cc1noc(C)c1C(=O)N1CCC1(C)C(=O)NS(=O)(=O)c1ccc(F)cc1F (configuration not stated)	·	·	·	·	-12.1	·
COc1ccc(C(=O)O)cc1S(=O)(=O)NC(C)C	3.5%	7.6%	57.3%	1.4%	-17.6	1.2%
CN1CCN(c2cc3c(cc2F)c(=O)c(C(=O)O)cn3-c2ccc(F)cc2)CC1	·	·	6.75µM*	·	·	?
Cc1ncc(C[n+]2csc(CCOP(=O)(O)O)c2C)c(N)n1	·	·	-98.2%	·	·	-70.8%
COc1cc(CCCN2C(N)=NC[C@@H]2c2ccccc2)cc(OC)c1OC	-11.4%	14.1%	?	-0.4%	-14.9	11.7µM*
O=C(Nc1cc(C2CC2)nn1-c1ccccc1)c1ccc(F)cc1	7.8%	·	·	-0.8%	-20.1	·
CCOC(=O)c1[nH]c(C)c(CCC(=O)Nc2ccccc2OCC)c1C	·	-2.9%	·	·	0.0	·
CCOC(=O)/C=C/C(=O)Nc1ccc(S(=O)(=O)N2CCCCCC2)cc1	-20.1%	?	11.7µM*	0.8%	65.2	-8.9%
COc1ccc(C(=O)N2CCCc3ccccc32)cc1	?	2.6%	0.262µM*	-5.1%	10.6	-10.5%
CN1C(=O)C(C)(C)c2cc(S(=O)(=O)N3CCC(C(=O)NCc4ccc(F)cc4)CC3)ccc21	-9.5%	26.9%	13.1µM*	1.3%	74.0	?
Cc1ccc(S(=O)(=O)NCC(=O)N2CCN(c3ccc(F)cc3)CC2)cc1	-12.2%	0.3%	-4.4%	-7.2%	22.8	-5.1%
COc1ccccc1N(CC(=O)Nc1ccc2c(c1)OCO2)S(=O)(=O)c1ccc(C)cc1	·	-4.6%	·	·	-24.3	·
COc1ccc(N(CCCN2C(=O)c3cccc4cccc(c34)C2=O)C(=O)c2ccncc2)cc1	5.4%	-4.3%	1.47µM*	0.8%	33.5	2.33µM*
FC(F)(F)c1nc(NCc2cccnc2)c2ccccc2n1	-25.1%	-10.9%	10.3%	-3.8%	-61.9*	48.4%
Cc1nnc(SC(C)C(=O)NCC2CCCO2)n1-c1ccccc1 (configuration not stated)	8.7%	7.5%	-12.2%	-11.6%	31.0	-16.6%
CCc1c(C)sc(NC(=O)CN2CCN(C(=O)c3ccco3)CC2)c1C(=O)OC	11.2µM*	?	19.1%	-11.3%	-14.7	?
CCCCCCOc1ccc(N2C(=O)CC(SC(=NCC)NCC)C2=O)cc1 (configuration not stated)	-2.4%	-0.6%	0.0%	2.1%	?	-3.5%
COc1ccccc1NC(=O)c1cc(Sc2nncn2C)nc2ccccc12	-13.7%	-0.1%	·	2.3%	-37.7	-26.4%
O=C(COc1ccc(Cl)cc1)NCC(c1ccco1)S(=O)(=O)c1ccc(Cl)cc1 (configuration not stated)	·	28.2µM*	·	·	10.3	·
Cc1cccc(-c2nc(CS(=O)CC(=O)NCCc3ccc(Cl)cc3)c(C)o2)c1 (configuration not stated)	?	?	20.9%	3.4%	-33.9	14.3%
COC(=O)C1(C(=O)OC)C[C@H](c2ccc(OC)cc2)N(Cc2ccccc2OC)[C@@H]1c1ccccc1	·	·	·	·	-19.2	·
